Data from article PMC5540273 (PLoS ONE, 2017).

Test system: TAOK3
Conditions: concentration: 1 μM, replicates: in singlicate; n = 1
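Also: KINOMEscan kinase panel screen.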

| Structure (SMILES) | %Inh [%] |
| --- | --- |
| Cl.Nc1ncnc2occ(-c3ccc(NC(=O)Nc4cc(C(F)(F)F)ccc4F)cc3)c12 [SB-707548] | 17 |
| O=C(NOCC1CC1)c1ccc(F)c(F)c1Nc1ccc(I)cc1Cl | 0 |
| CCc1ccnc(/C=C/c2n[nH]c3cc(Sc4ccccc4C(=O)NC)ccc23)c1 | 0 |
| CN1c2ccc(CNc3ccc(F)cc3)cc2-c2c(cnn2C)S1(=O)=O | 0 |
| COc1cc2c(cc1OC[C@@H](O)CO)ncc1c3ccc(C#N)cc3[nH]c21 | 0 |
| COc1ccc(S(=O)(=O)NC2CCN(c3cc(C)nc(Nc4cccc(C#N)c4)n3)CC2)cc1.O=C(O)C(F)(F)F [GSK1653539] | 0 |
| Cc1ccc(NC(=O)c2ccnc(N3CCN(C)CC3)c2)cc1-c1ccc(C(=O)NCC2CC2)cc1 [GW775604] | 0 |
| Cc1c2ccc(N(C)c3ccnc(Nc4cccc(S(N)(=O)=O)c4)n3)cc2nn1Cc1ccccc1.Cl.Cl [GW787226] | 0 |
| CC(=O)Nc1ccc(COc2ccc(Nc3ccnc4cc(-c5ccccn5)ccc34)cc2)cc1.Cl [GW440148] | 0 |
| Cc1nnc(-c2ccc3occ(-c4ccc(C(C)O)cc4)c3c2)o1 (centres unmarked) | 0 |
| CNc1ncnc2[nH]ncc12 [SKF-18355] | 0 |
| Cn1cc(-c2ccc3c(c2)CCN3C(=O)Cc2ccccc2Cl)c2c(N)ncnc21 [GSK2608885] | 47 |
| Cc1cccc(-c2nc(-c3ccc(S(C)(=O)=O)cc3)sc2-c2ccncc2)c1 | 0 |
| O=C1NC(=O)C(N2CCc3ccccc32)=C1c1cccc(Cl)c1 [SB-408010] | 0 |
| Cc1cccc(Cn2ccn3c(=O)cc(N4CCOCC4)nc23)c1 [GSK2297542] | 0 |
| Cl.Oc1cccc(Nc2ccnc3cc(-c4ccncc4)ccc23)c1 [GW494601] | 0 |
| O=c1cc(N2CCOCC2)nc2n(Cc3cccc(F)c3)ccn12 [GSK2297430] | 0 |
| CC(C)(C)n1cnc2c(N)ncnc21 [SKF-97359] | 0 |

| Structure (SMILES) | %Inh [%] |
| --- | --- |
| Fc1ccc(-c2nn3c(OCC(F)(F)F)cccc3c2-c2ccncc2)cc1 [GW514784] | 0 |
| CSc1ccc(-c2cc3ncnc(SCC(=O)O)c3s2)cc1 | 0 |
| [2H]C([2H])(c1cccc(C(F)(F)F)c1C)n1ccn2c(=O)nc(N3CCOCC3)cc12 [GSK2336394] | 0 |
| Cc1ccc(C(=O)NCC(N)=O)cc1-n1c(C)cc(OCc2ccc(F)cc2F)c(Br)c1=O | 0 |
| COc1cc2ncn(-c3cc(OCc4sccc4Cl)c(C(N)=O)s3)c2cc1OC [GSK448459] | 0 |
| O=C(NCCNc1ccnc(Nc2ccc(F)cc2)n1)c1cc2ccccc2s1 [GSK1379874] | 0 |
| O=C(NCCNc1ccnc(Nc2ccc(F)cc2)n1)Nc1ccccc1F [GSK1379880] | 0 |
| CCn1cnc2c(N)ncnc21 [GW345098] | 0 |
| Cc1cn2c(=O)cc(N3CCOCC3)nc2n1Cc1cccc(Cl)c1Cl [GSK2334006] | 0 |
| CN(C(=O)c1ccc(-c2cc(-c3c[nH]nc3-c3ccccn3)ccn2)cc1)C1CCOCC1 [GW810083] | 0 |
| COC(=O)Nc1nc2cc(Oc3ccc(NC(=O)Nc4cc(F)ccc4F)cc3)ccc2[nH]1.Cl [GW701424] | 0 |
| COc1ccc(CNC(=O)NC2CCN(c3ccnc(Nc4ccc(OC)cc4)n3)C2)cc1 (centres unmarked) [GSK1379727] | 0 |
| Cc1cccc(-c2nc(Nc3ccc4ncsc4c3)c3ccccc3n2)n1 [GW867588] | 6 |
| NS(=O)(=O)c1cccc(-c2ccc3ncc(N4CCOCC4)nc3c2)c1 [GSK1535721] | 4 |
| C[C@@H](Oc1cc(-n2cnc3ccc(NC(=O)NC(C)(C)C)cc32)sc1C(N)=O)c1ccccc1Cl [GSK346294] | 0 |
| COc1ccc(Nc2nccc(N3CCC(NC(=O)Nc4cccc(C(C)=O)c4)C3)n2)cc1 (centres unmarked) [GSK1379731] | 0 |
| Cc1nnc(-c2ccc3ncc(-c4ccc(S(C)=O)cc4)n3c2)o1 (centres unmarked) | 0 |
